From the supplement of paper PMC11732987, “Enantioselective OTUD7B fragment discovery through chemoproteomics screening and high-throughput optimisation” (Communications Chemistry, 2025)

Key:
Assay in all cases: log2 ratio of Biotin-Ahx-Ub-VS probe labelling (fragment/DMSO); higher = less target engagement (more negative = stronger competition), active = hit call of the paper (q ≤ 0.05, log2 ratio ≤ -1)
Conditions in all cases: compound concentration: 200 uM; treatment time: 3 h
USP19 = molecular target: T1, USP19 (UniProt O94966)
T1 sequence (whole entry): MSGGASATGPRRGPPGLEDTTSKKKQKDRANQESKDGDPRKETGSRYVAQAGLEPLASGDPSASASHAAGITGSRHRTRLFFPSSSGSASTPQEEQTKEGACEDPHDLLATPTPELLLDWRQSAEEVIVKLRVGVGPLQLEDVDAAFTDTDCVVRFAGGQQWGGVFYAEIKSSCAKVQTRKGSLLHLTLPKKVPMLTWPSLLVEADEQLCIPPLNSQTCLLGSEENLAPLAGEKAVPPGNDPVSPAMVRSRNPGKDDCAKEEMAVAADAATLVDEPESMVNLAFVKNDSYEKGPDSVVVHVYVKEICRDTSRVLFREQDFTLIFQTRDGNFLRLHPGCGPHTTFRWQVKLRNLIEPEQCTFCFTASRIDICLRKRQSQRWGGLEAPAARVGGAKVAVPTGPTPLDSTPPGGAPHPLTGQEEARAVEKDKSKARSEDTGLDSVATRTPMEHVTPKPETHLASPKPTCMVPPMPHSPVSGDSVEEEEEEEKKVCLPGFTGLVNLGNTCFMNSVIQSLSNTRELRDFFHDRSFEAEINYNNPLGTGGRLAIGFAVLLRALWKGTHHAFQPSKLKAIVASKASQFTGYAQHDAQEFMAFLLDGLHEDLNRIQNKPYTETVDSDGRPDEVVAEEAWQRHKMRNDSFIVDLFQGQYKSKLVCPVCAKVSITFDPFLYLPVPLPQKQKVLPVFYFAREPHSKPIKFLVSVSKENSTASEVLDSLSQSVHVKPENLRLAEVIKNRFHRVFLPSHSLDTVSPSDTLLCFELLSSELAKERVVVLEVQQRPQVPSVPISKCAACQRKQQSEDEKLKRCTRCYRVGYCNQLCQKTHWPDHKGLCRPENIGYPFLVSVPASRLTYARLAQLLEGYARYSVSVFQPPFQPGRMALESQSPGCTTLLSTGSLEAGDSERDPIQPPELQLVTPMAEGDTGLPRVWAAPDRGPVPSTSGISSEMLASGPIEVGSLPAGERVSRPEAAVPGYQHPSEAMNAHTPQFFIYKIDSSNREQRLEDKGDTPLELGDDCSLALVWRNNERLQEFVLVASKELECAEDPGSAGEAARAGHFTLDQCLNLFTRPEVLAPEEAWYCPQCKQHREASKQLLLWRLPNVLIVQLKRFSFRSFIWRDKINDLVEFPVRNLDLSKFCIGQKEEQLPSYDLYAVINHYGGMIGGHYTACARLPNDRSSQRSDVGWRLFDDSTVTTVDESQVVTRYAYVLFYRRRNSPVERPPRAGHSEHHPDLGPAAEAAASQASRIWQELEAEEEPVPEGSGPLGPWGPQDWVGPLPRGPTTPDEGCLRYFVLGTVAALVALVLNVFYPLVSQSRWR
Procedure, shortened: (§1)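 HEK293T lysate (495 µg per sample, in Tris/CHAPS/IGEPAL buffer with protease inhibitors) was exposed in triplicate for 3 h to fragment at 200 µM or to vehicle, then to Biotin-Ahx-Ub-VS at 0.5 µM final for 1 h. Labelled DUBs were enriched on NeutrAvidin, digested with LysC and trypsin, and analysed by diaPASEF LC-MS/MS. Spectronaut label-free quantities were normalised to the global median, and values are average log2 ratios of fragment over vehicle from an unpaired t-test. Only proteins with ≥2 unique peptides were used.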

USP22 = molecular target: T2, USP22 (UniProt Q9UPT9)
T2 sequence (whole entry): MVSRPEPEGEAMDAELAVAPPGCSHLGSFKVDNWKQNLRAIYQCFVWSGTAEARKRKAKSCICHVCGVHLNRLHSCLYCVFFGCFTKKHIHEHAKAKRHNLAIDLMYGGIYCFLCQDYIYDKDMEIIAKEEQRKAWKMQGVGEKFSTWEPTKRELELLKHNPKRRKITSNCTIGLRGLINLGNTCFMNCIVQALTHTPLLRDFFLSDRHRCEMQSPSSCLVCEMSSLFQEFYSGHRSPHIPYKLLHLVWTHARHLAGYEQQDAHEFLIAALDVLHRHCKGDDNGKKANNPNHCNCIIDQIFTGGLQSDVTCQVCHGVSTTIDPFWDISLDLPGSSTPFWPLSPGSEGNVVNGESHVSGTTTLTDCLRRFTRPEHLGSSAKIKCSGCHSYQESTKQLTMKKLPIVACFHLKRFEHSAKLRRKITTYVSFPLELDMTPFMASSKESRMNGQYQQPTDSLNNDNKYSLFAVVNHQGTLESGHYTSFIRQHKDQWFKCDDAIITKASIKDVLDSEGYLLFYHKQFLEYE
Procedure, shortened: as §1

USP24 = USP24 (UniProt Q9UPU5)
Chain of USP24 (Q9UPU5 whole entry): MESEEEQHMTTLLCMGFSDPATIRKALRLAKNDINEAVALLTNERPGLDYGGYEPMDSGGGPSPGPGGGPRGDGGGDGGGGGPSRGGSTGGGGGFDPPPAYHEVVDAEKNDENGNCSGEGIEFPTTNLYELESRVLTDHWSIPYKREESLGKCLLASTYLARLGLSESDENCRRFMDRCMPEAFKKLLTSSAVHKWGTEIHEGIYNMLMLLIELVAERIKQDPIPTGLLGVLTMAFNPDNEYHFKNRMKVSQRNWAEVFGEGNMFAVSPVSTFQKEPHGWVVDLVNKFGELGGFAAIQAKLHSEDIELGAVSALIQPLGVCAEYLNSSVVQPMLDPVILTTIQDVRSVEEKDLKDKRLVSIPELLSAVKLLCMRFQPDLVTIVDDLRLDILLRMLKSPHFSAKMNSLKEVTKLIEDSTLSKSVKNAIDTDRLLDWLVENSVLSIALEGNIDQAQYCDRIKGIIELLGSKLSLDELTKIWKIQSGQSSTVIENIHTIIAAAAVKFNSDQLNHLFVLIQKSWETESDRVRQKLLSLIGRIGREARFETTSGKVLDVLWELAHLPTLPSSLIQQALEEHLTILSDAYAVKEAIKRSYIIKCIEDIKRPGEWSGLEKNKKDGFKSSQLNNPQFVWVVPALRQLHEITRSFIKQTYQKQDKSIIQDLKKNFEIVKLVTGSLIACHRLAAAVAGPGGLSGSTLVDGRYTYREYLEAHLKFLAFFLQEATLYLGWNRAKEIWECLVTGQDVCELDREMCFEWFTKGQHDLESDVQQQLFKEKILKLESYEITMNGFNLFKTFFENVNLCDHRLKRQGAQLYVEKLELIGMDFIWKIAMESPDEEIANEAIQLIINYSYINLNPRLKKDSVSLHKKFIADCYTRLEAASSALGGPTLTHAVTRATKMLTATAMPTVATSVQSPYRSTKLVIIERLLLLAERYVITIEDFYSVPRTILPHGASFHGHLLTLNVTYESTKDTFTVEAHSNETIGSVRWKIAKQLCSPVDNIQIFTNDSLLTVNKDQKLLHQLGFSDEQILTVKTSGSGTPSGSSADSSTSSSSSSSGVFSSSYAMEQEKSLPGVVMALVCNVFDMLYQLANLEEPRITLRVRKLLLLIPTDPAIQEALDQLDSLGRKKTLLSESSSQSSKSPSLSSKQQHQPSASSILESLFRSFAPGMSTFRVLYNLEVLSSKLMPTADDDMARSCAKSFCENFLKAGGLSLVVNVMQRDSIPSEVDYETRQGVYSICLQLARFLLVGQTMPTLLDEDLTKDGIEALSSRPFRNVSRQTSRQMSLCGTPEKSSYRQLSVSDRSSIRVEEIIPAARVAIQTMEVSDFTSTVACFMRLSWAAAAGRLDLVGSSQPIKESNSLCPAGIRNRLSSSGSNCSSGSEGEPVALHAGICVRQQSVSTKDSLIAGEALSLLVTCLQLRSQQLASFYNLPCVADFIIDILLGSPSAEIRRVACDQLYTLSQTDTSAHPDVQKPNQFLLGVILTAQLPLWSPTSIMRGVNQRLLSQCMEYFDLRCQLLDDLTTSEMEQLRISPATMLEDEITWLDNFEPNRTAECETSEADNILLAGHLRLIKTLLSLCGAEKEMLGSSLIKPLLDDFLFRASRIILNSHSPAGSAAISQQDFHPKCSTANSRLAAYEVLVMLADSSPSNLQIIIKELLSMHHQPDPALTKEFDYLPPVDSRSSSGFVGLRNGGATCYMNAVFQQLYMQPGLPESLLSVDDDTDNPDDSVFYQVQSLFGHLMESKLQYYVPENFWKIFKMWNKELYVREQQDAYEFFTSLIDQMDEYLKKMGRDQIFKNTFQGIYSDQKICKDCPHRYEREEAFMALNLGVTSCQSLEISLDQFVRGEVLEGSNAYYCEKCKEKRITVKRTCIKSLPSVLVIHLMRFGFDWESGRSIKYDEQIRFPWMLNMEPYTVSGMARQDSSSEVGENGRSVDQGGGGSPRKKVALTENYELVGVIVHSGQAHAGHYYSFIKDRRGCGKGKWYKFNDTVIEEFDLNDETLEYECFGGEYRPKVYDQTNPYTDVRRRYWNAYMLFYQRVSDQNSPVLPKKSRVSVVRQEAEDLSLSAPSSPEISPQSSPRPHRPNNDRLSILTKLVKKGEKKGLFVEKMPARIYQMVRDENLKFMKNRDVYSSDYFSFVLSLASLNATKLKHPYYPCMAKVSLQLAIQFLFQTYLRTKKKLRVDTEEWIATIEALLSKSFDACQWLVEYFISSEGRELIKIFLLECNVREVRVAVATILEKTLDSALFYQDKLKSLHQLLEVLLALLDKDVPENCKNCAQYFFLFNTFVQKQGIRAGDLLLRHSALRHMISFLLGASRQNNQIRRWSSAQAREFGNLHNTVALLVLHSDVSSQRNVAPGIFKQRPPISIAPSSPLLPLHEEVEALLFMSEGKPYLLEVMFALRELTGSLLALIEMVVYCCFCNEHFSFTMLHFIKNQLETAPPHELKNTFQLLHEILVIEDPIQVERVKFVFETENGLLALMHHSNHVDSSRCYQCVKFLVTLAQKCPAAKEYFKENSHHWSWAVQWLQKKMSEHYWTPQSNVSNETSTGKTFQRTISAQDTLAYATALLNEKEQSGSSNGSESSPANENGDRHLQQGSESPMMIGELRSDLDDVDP
Procedure, shortened: as §1

USP25 = molecular target: T3, USP25 (UniProt Q9UHP3)
T3 sequence (whole entry): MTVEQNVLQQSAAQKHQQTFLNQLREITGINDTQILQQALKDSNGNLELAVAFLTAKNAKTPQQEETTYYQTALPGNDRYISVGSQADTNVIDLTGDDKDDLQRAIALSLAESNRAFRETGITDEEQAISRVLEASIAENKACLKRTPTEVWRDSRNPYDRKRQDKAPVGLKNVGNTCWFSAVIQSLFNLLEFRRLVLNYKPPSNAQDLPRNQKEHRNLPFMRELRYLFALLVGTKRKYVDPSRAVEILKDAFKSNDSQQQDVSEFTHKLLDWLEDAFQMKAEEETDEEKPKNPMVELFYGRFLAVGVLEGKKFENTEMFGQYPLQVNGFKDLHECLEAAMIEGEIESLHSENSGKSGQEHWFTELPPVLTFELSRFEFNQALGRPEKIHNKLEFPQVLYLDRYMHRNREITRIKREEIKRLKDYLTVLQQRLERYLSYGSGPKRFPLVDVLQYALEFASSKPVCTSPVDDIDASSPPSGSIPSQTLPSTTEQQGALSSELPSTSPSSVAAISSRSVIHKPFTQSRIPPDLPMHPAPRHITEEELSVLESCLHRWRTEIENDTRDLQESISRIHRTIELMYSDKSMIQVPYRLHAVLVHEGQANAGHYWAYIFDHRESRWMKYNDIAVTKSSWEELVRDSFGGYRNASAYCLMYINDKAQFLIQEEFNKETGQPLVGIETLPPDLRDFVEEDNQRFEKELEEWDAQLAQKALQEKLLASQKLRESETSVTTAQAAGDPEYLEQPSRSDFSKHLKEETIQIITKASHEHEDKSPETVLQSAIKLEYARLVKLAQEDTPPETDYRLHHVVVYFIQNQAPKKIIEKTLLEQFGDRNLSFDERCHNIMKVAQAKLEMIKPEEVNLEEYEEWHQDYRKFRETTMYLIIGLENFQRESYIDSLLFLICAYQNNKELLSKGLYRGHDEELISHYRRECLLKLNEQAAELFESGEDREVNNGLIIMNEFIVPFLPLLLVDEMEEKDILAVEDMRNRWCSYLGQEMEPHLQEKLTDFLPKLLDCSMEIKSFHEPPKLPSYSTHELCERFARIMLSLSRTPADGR
Procedure, shortened: as §1

USP28 = molecular target: T4, USP28 (UniProt Q96RU2)
T4 sequence (whole entry): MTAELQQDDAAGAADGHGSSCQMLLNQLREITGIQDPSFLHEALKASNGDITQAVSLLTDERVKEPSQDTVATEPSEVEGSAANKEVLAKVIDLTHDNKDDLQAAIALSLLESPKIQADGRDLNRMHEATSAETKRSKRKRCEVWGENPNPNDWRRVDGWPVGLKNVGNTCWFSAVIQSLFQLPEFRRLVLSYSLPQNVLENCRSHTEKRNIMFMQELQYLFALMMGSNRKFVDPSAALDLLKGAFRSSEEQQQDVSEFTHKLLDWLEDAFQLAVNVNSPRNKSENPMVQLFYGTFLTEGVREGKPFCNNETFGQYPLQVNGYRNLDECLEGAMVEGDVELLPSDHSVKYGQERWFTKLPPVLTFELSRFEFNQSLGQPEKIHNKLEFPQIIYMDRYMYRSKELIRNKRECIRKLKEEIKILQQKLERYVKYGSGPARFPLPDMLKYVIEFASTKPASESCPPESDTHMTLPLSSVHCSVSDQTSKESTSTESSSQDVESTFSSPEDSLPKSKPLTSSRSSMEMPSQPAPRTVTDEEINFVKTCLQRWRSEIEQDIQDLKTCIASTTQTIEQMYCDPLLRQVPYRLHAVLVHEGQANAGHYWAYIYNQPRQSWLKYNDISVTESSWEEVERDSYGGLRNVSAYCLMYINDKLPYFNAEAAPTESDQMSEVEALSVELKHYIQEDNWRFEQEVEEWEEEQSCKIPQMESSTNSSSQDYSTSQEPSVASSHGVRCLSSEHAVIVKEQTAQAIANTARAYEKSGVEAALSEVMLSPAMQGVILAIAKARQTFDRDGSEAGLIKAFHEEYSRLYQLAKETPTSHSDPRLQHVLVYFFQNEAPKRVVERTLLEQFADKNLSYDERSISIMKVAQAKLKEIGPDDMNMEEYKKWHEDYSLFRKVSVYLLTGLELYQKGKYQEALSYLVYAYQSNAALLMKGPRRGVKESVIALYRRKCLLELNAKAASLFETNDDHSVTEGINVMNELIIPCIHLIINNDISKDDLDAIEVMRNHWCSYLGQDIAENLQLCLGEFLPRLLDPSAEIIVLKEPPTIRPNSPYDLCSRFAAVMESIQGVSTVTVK
Procedure, shortened: as §1

Measured: log2 ratio of Biotin-Ahx-Ub-VS probe labelling

CC(NC(=O)CCl)c1cnn(C2CC2)c1 (stereo not given)
inactive: USP19 -0.305 | USP22 -0.22 | USP24 -0.409 | USP25 -0.784 | USP28 -0.621
